Assay [1] is described as follows: NCI Yeast Anticancer Drug Screen. Data for the rad50 strain (AID 155).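 Also: 0% = growth of vehicle-only cultures of the same strain.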 The settings on record: S. cerevisiae rad50 strain growth inhibition, active compounds read high. An outline of the steps:
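Growth of the mutant yeast was measured after compound exposure and referenced to vehicle-treated cultures.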

A short description of assay [2]: NCI Yeast Anticancer Drug Screen. Data for the mec2-1 strain (AID 157). The settings on record: S. cerevisiae mec2-1 strain, active compounds read high. An outline of the steps:
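Strain: mec2-1 (DNA repair/cell cycle alteration). Compound exposure, then growth measured; inhibition expressed relative to vehicle.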

Assay [3] is described as follows: NCI Yeast Anticancer Drug Screen. Data for the sgs1 mgt1 strain (AID 161).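 Also: 0% = growth of cultures given vehicle only.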 The settings on record: S. cerevisiae sgs1 mgt1 strain, active compounds read high. An outline of the steps:
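Test agents were incubated with a DNA-repair-mutant yeast strain. Growth was then read and compared against vehicle-treated controls.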

A short description of assay [4]: NCI Yeast Anticancer Drug Screen. Data for the cln2 rad14 strain (AID 165).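 Also: 0% = growth equal to vehicle treated cultures.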 The settings on record: S. cerevisiae cln2 rad14 strain, active compounds read high. An outline of the steps:
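Compounds are applied to the cln2 rad14 yeast strain, and growth is then compared with that of vehicle-treated cultures to give inhibition.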

Assay [5] can be described thus: NCI Yeast Anticancer Drug Screen. Data for the bub3 strain (AID 167). The settings on record: S. cerevisiae bub3 mutant strain, active compounds read high. An outline of the steps:
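Whole-cell yeast assay. The mutant strain was incubated with compounds, and growth inhibition was determined by comparison with vehicle-treated cells.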

Assay [6] can be described thus: NCI Yeast Anticancer Drug Screen. Data for the mlh1 rad18 strain (AID 175). The settings on record: S. cerevisiae mlh1 rad18 strain growth inhibition, active compounds read high. In short, it runs like this:
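Read-out is yeast growth inhibition, calculated against vehicle-only controls. The compound was applied to a strain engineered with DNA damage repair alterations.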

Where [7] appears, read: at 5.0 µM (retest, dose inferred, filed as 0.5).
[8] abbreviates: at 50.0 µM (retest, dose inferred, filed as 5.0).

The structures appear in SMILES notation. The panel holds about 79,000 compounds, 15% with a hit somewhere; the sample as a whole holds those more often. A number with no mark means an inactive call. Calls of active or inactive are those of the source. Rule as the data show it: active = growth inhibition above about 70%; inactive = the rest.

For `[C-]#[O+].[C-]#[O+].[Mo].[N-]=Nc1ccc([N+](=O)[O-])cc1.[c-]1[c-][c-][cH-][c-]1`, the growth inhibition in assay [1] (setting [7]) was -1%; in assay [1] (setting [8]), 69%; in assay [1] (at 50.0 µM), 93.7% (active); in assay [2] (setting [7]), -6%; in assay [2] (setting [8]), 55%; in assay [2] (at 50.0 µM) it was 21.3%. The growth inhibition in assay [3] (setting [7]) is 2%; in assay [3] (setting [8]), 86% (active); in assay [3] (at 50.0 µM), 84.9% (active); in assay [4] (setting [7]), 9%; in assay [4] (setting [8]), 26%; in assay [4] (at 50.0 µM), 8.7%. Further, the growth inhibition is -12% in assay [5] (setting [7]); 71% (active) in assay [5] (setting [8]); 4.95% in assay [5] (at 50.0 µM); 2% in assay [6] (setting [7]); 75% (active) in assay [6] (setting [8]); 79.3% (active) in assay [6] (at 50.0 µM).
As for `O=C(c1ccccc1)c1cc(CN(CCCl)CCCl)c(O)cc1O`, the growth inhibition in assay [1] (setting [7]) was 0%; in assay [1] (setting [8]), 32%; in assay [1] (at 50.0 µM) it was 54.3%; in assay [2] (setting [7]), -17%; in assay [2] (setting [8]) it was 43%; in assay [2] (at 50.0 µM) it was 17.9%. The growth inhibition in assay [3] (setting [7]) was 7%; in assay [3] (setting [8]) it was 75% (active); in assay [3] (at 50.0 µM) it was 43%; in assay [4] (setting [7]), -2%; in assay [4] (setting [8]) it was -1%; in assay [4] (at 50.0 µM), 13.2%. The growth inhibition in assay [5] (setting [7]) is -6%; in assay [5] (setting [8]), -4%; in assay [5] (at 50.0 µM), 29.3%; in assay [6] (setting [7]), 11%; in assay [6] (setting [8]), 86% (active); in assay [6] (at 50.0 µM), 80.3% (active).
As to `CCC[CH2][Sn]1([CH2]CCC)[O]C(=O)c2ccc(C)cc2[O]1`, the growth inhibition is 79% (active) in assay [1] (setting [7]); 99% (active) in assay [1] (setting [8]); 98.8% (active) in assay [1] (at 50.0 µM); 84% (active) in assay [2] (setting [7]); 99% (active) in assay [2] (setting [8]); 99.3% (active) in assay [2] (at 50.0 µM). In addition, the growth inhibition in assay [3] (setting [7]) is 85% (active); in assay [3] (setting [8]), 98% (active); in assay [3] (at 50.0 µM), 99.2% (active); in assay [4] (setting [7]), 76% (active); in assay [4] (setting [8]), 98% (active); in assay [4] (at 50.0 µM), 98% (active). For the same compound, the growth inhibition is 84% (active) in assay [5] (setting [7]); 98% (active) in assay [5] (setting [8]); 98.7% (active) in assay [5] (at 50.0 µM); 82% (active) in assay [6] (setting [7]); 97% (active) in assay [6] (setting [8]); 98.8% (active) in assay [6] (at 50.0 µM).
As to `CCCCCCCCN1CCN(CCCCCCCC)C2CCCCC21` (stereo not given) (tested in a mixture with another compound), the growth inhibition is 12% in assay [1] (setting [7]); 95% (active) in assay [1] (setting [8]); 67.2% in assay [1] (at 50.0 µM); 4% in assay [2] (setting [7]); 96% (active) in assay [2] (setting [8]); 44.1% in assay [2] (at 50.0 µM). Besides, the growth inhibition in assay [3] (setting [7]) is 25%; in assay [3] (setting [8]) it was 94% (active); in assay [3] (at 50.0 µM) it was 70.2% (active); in assay [4] (setting [7]), 8%; in assay [4] (setting [8]) it was 71% (active); in assay [4] (at 50.0 µM) it was 56%. For the same compound, the growth inhibition in assay [5] (setting [7]) was 20%; in assay [5] (setting [8]) it was 99% (active); in assay [5] (at 50.0 µM) it was 71.5% (active); in assay [6] (setting [7]) it was 18%; in assay [6] (setting [8]) it was 96% (active); in assay [6] (at 50.0 µM), 77% (active).
Consider `CC1=C[C@H]2O[C@H]3C[C@H]4OC(=O)/C=C\C=C\C(=O)OCC[C@@H](C)C(O)C(=O)OC[C@@]2(CC1)[C@@]4(C)[C@]31CO1` (stereo not given in full), for which the growth inhibition in assay [1] (setting [7]) is 99% (active); in assay [1] (setting [8]) it was 98% (active); in assay [1] (at 50.0 µM), 93.5% (active); in assay [2] (setting [7]) it was 99% (active); in assay [2] (setting [8]), 99% (active); in assay [2] (at 50.0 µM), 95% (active). The growth inhibition is 100% (active) in assay [3] (setting [7]); 99% (active) in assay [3] (setting [8]); 95% (active) in assay [3] (at 50.0 µM); 99% (active) in assay [4] (setting [7]); 98% (active) in assay [4] (setting [8]); 93.2% (active) in assay [4] (at 50.0 µM). Besides, the growth inhibition in assay [5] (setting [7]) is 99% (active); in assay [5] (setting [8]), 99% (active); in assay [5] (at 50.0 µM), 94.3% (active); in assay [6] (setting [7]) it was 99% (active); in assay [6] (setting [8]), 98% (active); in assay [6] (at 50.0 µM) it was 93.5% (active).
In the case of `[CH3][Sn]([CH3])([Br])[Br].c1ccc(-c2nnc(-c3ccccn3)nc2-c2ccccc2)cc1`, the growth inhibition in assay [1] (setting [7]) is -3%; in assay [1] (setting [8]) it was 80% (active); in assay [1] (at 50.0 µM), 20.4%; in assay [2] (setting [7]), -16%; in assay [2] (setting [8]) it was 58%; in assay [2] (at 50.0 µM), 32.9%. The growth inhibition is -9% in assay [3] (setting [7]); 53% in assay [3] (setting [8]); 16.4% in assay [3] (at 50.0 µM); -17% in assay [4] (setting [7]); 90% (active) in assay [4] (setting [8]); 11.8% in assay [4] (at 50.0 µM). Further, the growth inhibition in assay [5] (setting [7]) was -4%; in assay [5] (setting [8]), 87% (active); in assay [5] (at 50.0 µM) it was -3.3%; in assay [6] (setting [7]), -23%; in assay [6] (setting [8]), 47%; in assay [6] (at 50.0 µM) it was 23.8%.
With `C=C1C(C)C2C(Cc3ccccc3)NC(=O)C23C(OC(C)=O)/C=C/C(C)(O)CC(C)C/C=C/C3C1O` (stereo not given), the growth inhibition in assay [1] (setting [7]) is 85% (active); in assay [1] (setting [8]), 98% (active); in assay [1] (at 50.0 µM), 91.5% (active); in assay [2] (setting [7]), 94% (active); in assay [2] (setting [8]), 99% (active); in assay [2] (at 50.0 µM), 92.5% (active). Moreover, the growth inhibition was 86% (active) in assay [3] (setting [7]); 99% (active) in assay [3] (setting [8]); 91.5% (active) in assay [3] (at 50.0 µM); 86% (active) in assay [4] (setting [7]); 97% (active) in assay [4] (setting [8]); 90.7% (active) in assay [4] (at 50.0 µM). Besides, the growth inhibition is 92% (active) in assay [5] (setting [7]); 99% (active) in assay [5] (setting [8]); 90.9% (active) in assay [5] (at 50.0 µM); 95% (active) in assay [6] (setting [7]); 99% (active) in assay [6] (setting [8]); 89.4% (active) in assay [6] (at 50.0 µM).
As to `O=[As](O)(O)CCc1ccccc1`, the growth inhibition in assay [1] (setting [7]) was -148%; in assay [1] (setting [8]), -168%; in assay [1] (at 50.0 µM) it was 2.3%; in assay [2] (setting [7]), -50%; in assay [2] (setting [8]), -54%; in assay [2] (at 50.0 µM), 3.75%. In addition, the growth inhibition was -67% in assay [3] (setting [7]); -56% in assay [3] (setting [8]); 8.35% in assay [3] (at 50.0 µM); -58% in assay [4] (setting [7]); -65% in assay [4] (setting [8]); 17.4% in assay [4] (at 50.0 µM). For the same compound, the growth inhibition in assay [5] (setting [7]) was -67%; in assay [5] (setting [8]), -78%; in assay [5] (at 50.0 µM), -5.95%; in assay [6] (setting [7]), -146%; in assay [6] (setting [8]) it was -115%; in assay [6] (at 50.0 µM), 5.7%.
As for `C[As](C)SCCC(N)C(=O)NC(CCS[As](C)C)C(=O)O` (stereo not given), the growth inhibition in assay [1] (setting [7]) was 30%; in assay [1] (setting [8]), 98% (active); in assay [1] (at 50.0 µM), 88.9% (active); in assay [2] (setting [7]), 20%; in assay [2] (setting [8]) it was 99% (active); in assay [2] (at 50.0 µM) it was 90.8% (active). Moreover, the growth inhibition in assay [3] (setting [7]) is -3%; in assay [3] (setting [8]), 99% (active); in assay [3] (at 50.0 µM), 89.8% (active); in assay [4] (setting [7]), 35%; in assay [4] (setting [8]), 98% (active); in assay [4] (at 50.0 µM), 92.2% (active). Also, the growth inhibition is 2% in assay [5] (setting [7]); 97% (active) in assay [5] (setting [8]); 90% (active) in assay [5] (at 50.0 µM); 27% in assay [6] (setting [7]); 99% (active) in assay [6] (setting [8]); 75.5% (active) in assay [6] (at 50.0 µM).
For the compound `CCN(CC)CC(=O)c1cc2ccccc2c2ccccc12`, the growth inhibition in assay [1] (setting [7]) was 36%; in assay [1] (setting [8]), 97% (active); in assay [1] (at 50.0 µM) it was 99.3% (active); in assay [2] (setting [7]), 14%; in assay [2] (setting [8]), 93% (active); in assay [2] (at 50.0 µM), 92.2% (active). Moreover, the growth inhibition in assay [3] (setting [7]) is 47%; in assay [3] (setting [8]) it was 97% (active); in assay [3] (at 50.0 µM), 99.4% (active); in assay [4] (setting [7]), 2%; in assay [4] (setting [8]) it was 82% (active); in assay [4] (at 50.0 µM), 31.1%. The growth inhibition was 11% in assay [5] (setting [7]); 98% (active) in assay [5] (setting [8]); 99.1% (active) in assay [5] (at 50.0 µM); 36% in assay [6] (setting [7]); 98% (active) in assay [6] (setting [8]); 99% (active) in assay [6] (at 50.0 µM).
